An excerpt weighted towards active compounds, which were near 6.7% of everything screened.
Pf Dd2 growth – P. falciparum Dd2 growth inhibitors, primary screen, SYBR Green fluorescence, single dose replicates. activity change, % at 10 µM. 94,000 compounds, 2.3% hits. 72 h; active compounds read low. AID 1159554, 2015; in the data active means activity change below about -80%; inconclusive means no clear call, values can overlap the other calls
T cruzi growth-1 – T. cruzi intracellular proliferation inhibitors, primary screen, cell-based, beta-gal Tulahuen parasites, NIH3T3 host, luminescence; 77,000 compounds, 5.9% hits; T. cruzi beta-gal in NIH3T3, GalScreen luminescence, 90 h; inhibition, % at 8.34 µM;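 active means mean inhibition above about 93%, with at least 55% of replicates each passing it, limit read from the data, passing the limit was not always enough; inconclusive means only one of those two conditions holds; inactive means neither condition holds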
C diff growth – C. difficile growth inhibitors, primary screen, HTS; Clostridium difficile clinical isolate growth, OD600, 24 h; active compounds read low; growth activity, negative = inhibition, % at 16 µg/mL (by protocol); 86,000 compounds, 0.25% hits; AID 1259249, 2017;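 active means mean growth activity at or below -80% and every replicate also at or below -80%; inconclusive means mean at or below -80% but some replicate above -80%; inactive means mean growth activity above -80%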;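 further: 0% = DMSO wells and -100% = levofloxacin 16 µg/mL wells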
T cruzi growth-2 – T. cruzi intracellular proliferation inhibitors, confirmation, cell-based, NIH3T3 host, beta-gal parasite, luminescence, cherry-pick | AID 651739, 2012 | shares compounds with T cruzi growth-1 | inhibition, % at 8.35 µM | 5,600 compounds, 72% hits | T. cruzi beta-gal in NIH3T3, GalScreen luminescence, 90 h;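 active means mean replicate inhibition above about 95% and at least 55% of replicates individually reaching it, limit read from the data; inconclusive means only one of the two criteria is met; inactive means neither criterion is met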
T cruzi growth-3 – inhibitors of intracellular T. cruzi replication, confirmation, NIH3T3 host cells, beta-gal parasites, cherry-pick, set 2. shares compounds with T cruzi growth-1. T. cruzi beta-gal in NIH3T3, GalScreen luminescence, 90 h. inhibition, % at 2.09 µM. 5,600 compounds, 21% hits. AID 651740, 2012;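 active means mean inhibition above about 95%, with at least 55% of replicates also reaching it, limit read from the data; inconclusive means meets just one of the two conditions; inactive means meets neither condition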;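 further: plate controls were neutral control median for no effect and positive control median for full effect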
3T3 cytotox – cytotoxicity in mouse NIH/3T3 fibroblasts, confirmation, cytotoxicity control for T. cruzi proliferation inhibitor project, cell-based, cherry-pick, single point | shares compounds with T cruzi growth-1 | cytotoxicity (signal decrease), % at 8.35 µM | 5,600 compounds, 14% hits | NIH/3T3 viability, CellTiter-Glo ATP luminescence, 90 h;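 active means mean signal decrease across replicates above about 35% based on untreated-well scatter, with enough replicates individually passing, limit read from the data; inconclusive means no rule stated though some were filed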;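 further: 0% = median of neutral control wells and 100% = median of positive control wells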
3T3 cytotox 2 – NIH/3T3 fibroblast cytotoxicity, confirmation, cytotoxicity control, cell-based, cherry-pick, single point, set 2; shares compounds with T cruzi growth-1; NIH/3T3 viability, CellTiter-Glo ATP luminescence, 90 h; inhibition, % at 24.9 µM; 5,600 compounds, 56% hits; AID 651744, 2012;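 active means mean loss of cell viability signal at or above a set limit, and enough replicates individually reaching it; inconclusive means meets only the mean limit or only the replicate share; inactive means meets neither condition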;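 further: 0% = median of neutral control wells and 100% = median of positive control wells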
* = called active by the depositor.

How did CO[C@H]1CN(C)C(=O)c2cc(NS(=O)(=O)c3cn(C)cn3)ccc2OC[C@@H](C)N(CC2CC2)C[C@@H]1C do in these assays?
Pf Dd2 growth: 22.2; T cruzi growth-1: -0.2

Results for CO[C@H]1CN(C)C(=O)c2cc(NC(=O)c3ccccc3F)ccc2OC[C@@H](C)N(C)C[C@H]1C ?
Pf Dd2 growth: 5.1; T cruzi growth-1: -24.9

What do the screens show for `Cc1ccc(S(=O)(=O)N(C)C[C@@H]2Oc3cc(C#CC4CCCC4)ccc3S(=O)(=O)N([C@H](C)CO)C[C@H]2C)cc1`?
Pf Dd2 growth: -65.2; T cruzi growth-1: 127.7*; C diff growth: 15.6; T cruzi growth-2: 103.3*; T cruzi growth-3: inconclusive; 3T3 cytotox: 73.9*; 3T3 cytotox 2: 66.4*

What do the screens show for `CCCC#Cc1cnc2c(c1)C(=O)N([C@H](C)CO)C[C@@H](C)[C@@H](CN(C)C(=O)Nc1cc(F)ccc1F)O2`?
Pf Dd2 growth: -54.4; T cruzi growth-1: 14.4; C diff growth: 4.2

Results for CO[C@@H]1CN(C)C(=O)c2cc(NC(=O)c3cccc(F)c3)ccc2OC[C@@H](C)NC[C@H]1C ?
Pf Dd2 growth: 21.6; T cruzi growth-1: -17.7

What do the screens show for `C[C@@H]1CN([C@@H](C)CO)C(=O)c2cc(NC(=O)c3ccccc3)ccc2O[C@@H](C)CCCCO[C@@H]1CN(C)Cc1ccncc1`?
Pf Dd2 growth: -77.1; T cruzi growth-1: 114.0*; C diff growth: -8.0; T cruzi growth-2: 99.8*; T cruzi growth-3: 29.2; 3T3 cytotox: -14.0; 3T3 cytotox 2: 13.5

Results for C/C=C/c1ccc2c(c1)O[C@@H](CN(C)C(=O)C1CCC1)[C@@H](C)CN([C@@H](C)CO)S2(=O)=O ?
Pf Dd2 growth: -3.1; T cruzi growth-1: 32.3

How did O=C(c1ccccn1)N1CC[C@H]2[C@H](CO)Nc3ccc(-c4ccc(F)cc4)cc3[C@H]21 do in these assays?
Pf Dd2 growth: -27.1; T cruzi growth-1: inconclusive; C diff growth: 0.2; T cruzi growth-2: 107.7*; T cruzi growth-3: 98.1*; 3T3 cytotox: 1.4; 3T3 cytotox 2: 28.8*

How did C[C@H](CO)N1C[C@H](C)[C@@H](CN(C)C(=O)Cc2ccccn2)Oc2ncc(C#CC3CC3)cc2C1=O do in these assays?
Pf Dd2 growth: 1.5; T cruzi growth-1: 103.9*; T cruzi growth-2: 61.2; T cruzi growth-3: 17.1; 3T3 cytotox: 10.2; 3T3 cytotox 2: 35.6*

What do the screens show for `COc1ccc2c3c(n(C)c2c1)[C@H](CO)N(C)CC31CCN(CC2CC2)CC1`?
Pf Dd2 growth: -76.8; C diff growth: 6.0

What do the screens show for `C[C@@H]1CN([C@@H](C)CO)C(=O)c2cc(NC(=O)NC3CCCCC3)ccc2O[C@@H](C)CCCCO[C@@H]1CN(C)C(=O)Cc1ccccc1`?
Pf Dd2 growth: -32.4; T cruzi growth-1: 28.8; C diff growth: -16.7

How did COc1cccc(-c2ccc([C@@H]3[C@@H](CO)N4CCCCN(C(=O)c5ccc6c(c5)OCO6)C[C@H]34)cc2)c1 do in these assays?
Pf Dd2 growth: 5.0; T cruzi growth-1: 92.5; C diff growth: -7.3

How did COc1ccc(C#Cc2ccc3c(c2)[C@H]2[C@H](CCN2C(=O)C2CC2)[C@@H](CO)N3)cc1 do in these assays?
Pf Dd2 growth: -45.6; T cruzi growth-1: 116.4*; C diff growth: 15.2; T cruzi growth-2: 92.9; T cruzi growth-3: 35.9; 3T3 cytotox: 7.4; 3T3 cytotox 2: 13.7

How did C[C@@H]1CN([C@H](C)CO)C(=O)c2cc(NC(=O)CCCN(C)C)ccc2O[C@@H](C)CCCCO[C@H]1CN(C)C(=O)Nc1cccc2ccccc12 do in these assays?
Pf Dd2 growth: -74.3; T cruzi growth-1: -24.1; C diff growth: 10.9

Results for Cc1noc(C)c1NC(=O)N(C)C[C@@H]1Oc2ccc(NC(=O)c3ccncc3)cc2CC(=O)N([C@@H](C)CO)C[C@H]1C ?
Pf Dd2 growth: -2.2; T cruzi growth-1: 16.8; C diff growth: -9.0

Results for C[C@@H]1CN([C@H](C)CO)S(=O)(=O)c2ccc(-c3ccccc3)cc2O[C@H]1CN(C)C(=O)C1CC1 ?
Pf Dd2 growth: -1.9; T cruzi growth-1: 115.8; C diff growth: -10.5

How did C[C@@H]1CCCCO[C@@H](CN(C)C(=O)Nc2ccc(C(F)(F)F)cc2)[C@H](C)CN([C@@H](C)CO)C(=O)c2cc(NC(=O)Cc3ccccc3)ccc2O1 do in these assays?
Pf Dd2 growth: -46.0; T cruzi growth-1: 121.8*; C diff growth: 2.8; T cruzi growth-2: 108.2*; T cruzi growth-3: 92.6; 3T3 cytotox: 26.3; 3T3 cytotox 2: 43.2*

What do the screens show for `Cc1noc(C)c1S(=O)(=O)Nc1ccc2c(c1)C(=O)N([C@@H](C)CO)C[C@H](C)[C@H](CN(C)Cc1ccc(C(F)(F)F)cc1)OCCCC[C@H](C)O2`?
Pf Dd2 growth: -43.3; T cruzi growth-1: 99.5*; T cruzi growth-2: 96.5*; T cruzi growth-3: 67.1; 3T3 cytotox: 15.1; 3T3 cytotox 2: 104.8*

Results for O=S(=O)(c1cccc(F)c1)N1CC[C@H]2[C@H](CO)Nc3ccc(-c4cccc(F)c4)cc3[C@H]21 ?
Pf Dd2 growth: 3.2; T cruzi growth-1: 16.0; C diff growth: -1.7

How did COc1ccc(C[C@H]2CCn3cc(nn3)COC[C@H](C(C)C)NC2=O)cc1 do in these assays?
C diff growth: -1.1

Results for CO[C@H](CN(C)C(=O)c1ccccc1F)[C@@H](C)CN([C@@H](C)CO)S(=O)(=O)c1ccccc1 ?
Pf Dd2 growth: 21.5; T cruzi growth-1: 10.4

How did CC(=O)N1CCCCN2[C@H](CO)[C@H](c3ccc(-c4ccccc4)cc3)[C@H]2C1 do in these assays?
Pf Dd2 growth: -23.7; T cruzi growth-1: 60.8; C diff growth: -14.1

Compound activity deposited in PubChem by Broad Institute.
